The values that follow come from PubChem BioAssay (NCATS).

Results filed as inconclusive are left out. Entries that show only a call come without a potency. The source made the active and inactive calls. Calls follow the shape of the dose curve; as a rule, active = well fitted cell-killing curve with a large enough effect; inconclusive = small, poorly fitted or top-dose-only effect, or effect the other way; inactive = flat fitted curve, though single readings scatter.
Potency is read from the fitted curve at half-maximal effect.

One test concerns HeLa. In words: Primary qHTS to identify gynecologic anti-cancer compounds using libraries of approved drugs and bioactive compounds (AID 1345084). Also: nearly all actives have a fitted effect of over 55% in size. Conditions: Gynecologic cancer cell panel viability, ATPlite luminescence, 48 h; series mostly up to 57.5 µM. In a few lines:
(§1)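 Five-point cytotoxicity, 48 h drug exposure at 37 C, 5% CO2, on cells seeded 16 h beforehand. ATP content read by ATPlite luminescence.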
(Quantitative high-throughput screening tests each substance at several concentrations.)
Regarding `CC(C)OC(=O)C(C)(C)Oc1ccc(C(=O)c2ccc(Cl)cc2)cc1`, the Potency entry was “inactive”.
For `O=C(Nc1cccc(Br)c1)c1cccc(S(=O)(=O)N2CCCCCC2)c1`, the Potency entry is “inactive”.
The same measure, in the same setting: with `C=C1C(=O)[C@@]23C(CC[C@@H]1[C@H]2O)[C@@]12CO[C@]3(O)[C@@H](O)[C@@H]1C(C)(C)CC[C@@H]2O` (stereo partly specified) the entry was “inactive”.
On to `COc1ncc(-c2ccc3nccc(-c4ccnnc4)c3c2)cc1NS(=O)(=O)c1ccc(F)cc1F`, for which the Potency is 0.631 µM (active).
Consider `CC(C)n1nc(-c2ccc3oc(N)nc3c2)c2c(N)ncnc21`, for which the Potency was 12.6 µM (active).
As to `CCOc1ccc(Nc2nc(-c3c(C)nc4ccccn34)cs2)cc1`, the Potency was 0.178 µM (active).
For the compound `COc1cc(N2CCC(N3CCN(C)CC3)CC2)ccc1Nc1ncc(Cl)c(Nc2ccccc2S(=O)(=O)C(C)C)n1`, the Potency is 3.16 µM (active).
On the same count and under the same terms, with `COc1cc(N2CCC(N3CCN(C)CC3)CC2)ccc1Nc1ncnc(Nc2ccccc2S(=O)(=O)C(C)C)n1` the figure was 10 µM (active).
With `COCCOc1nc(-c2ccc(Cl)c(Cl)c2)n(-c2ccc(NC(=O)CCl)cc2)n1`, the Potency entry is “inactive”.
The same measure, in the same setting: with `Cc1ccc(Nc2cc(-c3cccc(N4C(=O)c5ccccc5C4=O)c3)ncn2)cc1NS(C)(=O)=O` the entry was “inactive”; with `CNC1CCC(N(Cc2cccc(-c3ccncc3)c2)C(=O)c2sc3c(F)ccc(F)c3c2Cl)CC1` (stereo unspecified), “inactive”.
On the same count and under the same terms, with `Cc1cccc(Nc2nc(-c3ccncc3)cs2)c1` the entry was “inactive”; with `Cc1ccn(-c2ccc(-c3ncco3)cc2)c(=O)c1-c1ccc2nc(N)ncc2c1`, “inactive”.
Consider `CN(C)Cc1ccc(-c2nc3cccc4c3n2CCNC4=O)cc1`, for which the Potency result is “inactive”.
On to `CN1C[C@H]2c3ccccc3Oc3ccc(Cl)cc3[C@@H]2C1`, for which the Potency entry is “inactive”.

The next test has as its system Hek293T. The description is as above. Conditions: Gynecologic cancer cell panel viability, ATPlite luminescence, 48 h, control line for the selectivity index; series mostly up to 57.5 µM. The gist of the method:
as §1
Background: In ATP-based viability assays light output follows the ATP content of the culture.
Regarding `CN[C@@H](C)C(=O)N[C@H]1CN(C(=O)CC(C)C)CC[C@H]2CC[C@@H](C(=O)NC(c3ccccc3)c3ccccc3)N2C1=O`, the Potency entry was “inactive”.
Still for that read-out and setting: with `CC(C)(C)NC(=O)Nc1cccc(Nc2ncc(F)c(NC(C)(C)CO)n2)c1` the entry was “inactive”.
The same measure, in the same setting: with `CC(C)C(=O)Nc1ncc(-c2cc(C(F)F)nn2-c2c(Cl)cccc2Cl)s1` the entry was “inactive”; with `C=C1C(=O)[C@@]23C(CC[C@@H]1[C@H]2O)[C@@]12CO[C@]3(O)[C@@H](O)[C@@H]1C(C)(C)CC[C@@H]2O` (stereo partly specified), 28.2 µM (active).
Same read-out and setting: with `COc1ncc(-c2ccc3nccc(-c4ccnnc4)c3c2)cc1NS(=O)(=O)c1ccc(F)cc1F` the figure was 0.1 µM (active); with `CC(C)n1nc(-c2ccc3oc(N)nc3c2)c2c(N)ncnc21`, 0.316 µM (active).
In the case of `O=c1cc(CN2CCOCC2)occ1OCCCCCSc1ccnc2cc(C(F)(F)F)ccc12`, the Potency is 31.6 µM (active).
For `COCCOC(=O)C1=C(C)NC2=C(C(=O)CC(c3ccccc3OC)C2)C1c1cccc(O)c1` (stereo unspecified), the Potency entry is “inactive”.
The same measure, in the same setting: with `NC(=O)c1cccc2[nH]c(-c3ccc([C@H]4CCCN4)cc3F)nc12` the figure was 17.8 µM (active); with `CC(=O)O[C@]1(C(C)=O)CC[C@H]2[C@@H]3C=C(Cl)C4=CC(=O)[C@@H]5C[C@@H]5[C@]4(C)[C@H]3CC[C@@]21C`, “inactive”.
Regarding `CC1=C(/C=C/C(C)=C/C=C/C(C)=C/C(=O)Nc2ccc(O)cc2)C(C)(C)CCC1`, the Potency was 20 µM (active).
Same read-out and setting: with `Cc1ccn(-c2ccc(-c3ncco3)cc2)c(=O)c1-c1ccc2nc(N)ncc2c1` the entry was “inactive”.
With `NC(=O)c1ccc2nc(-c3ccc(Oc4ccc(Cl)cc4)cc3)[nH]c2c1`, the Potency result was “inactive”.
Still for that read-out and setting: with `CC(=O)Nc1ccc([C@H](C)C(=O)Nc2ncc(C(C)C)s2)cc1` the figure was 15.8 µM (active).

The subject of the next test is JEG-3. The description is as above. As to conditions: Gynecologic cancer cell panel viability, ATPlite luminescence, 48 h; series mostly up to 57.5 µM. In a few lines: as §1
As for `CN[C@@H](C)C(=O)N[C@H]1CN(C(=O)CC(C)C)CC[C@H]2CC[C@@H](C(=O)NC(c3ccccc3)c3ccccc3)N2C1=O`, the Potency result is “inactive”.
Still for that read-out and setting: with `CC(C)(C)NC(=O)Nc1cccc(Nc2ncc(F)c(NC(C)(C)CO)n2)c1` the entry was “inactive”; with `CC(C)C(=O)Nc1ncc(-c2cc(C(F)F)nn2-c2c(Cl)cccc2Cl)s1`, “inactive”; with `CC(C)OC(=O)C(C)(C)Oc1ccc(C(=O)c2ccc(Cl)cc2)cc1`, “inactive”.
Still for that read-out and setting: with `O=C(Nc1cccc(Br)c1)c1cccc(S(=O)(=O)N2CCCCCC2)c1` the entry was “inactive”; with `COc1ncc(-c2ccc3nccc(-c4ccnnc4)c3c2)cc1NS(=O)(=O)c1ccc(F)cc1F`, 25.1 µM (active).
The same measure, in the same setting: with `COc1cc(N2CCC(N3CCN(C)CC3)CC2)ccc1Nc1ncc(Cl)c(Nc2ccccc2S(=O)(=O)C(C)C)n1` the entry was “inactive”; with `COc1cc(N2CCC(N3CCN(C)CC3)CC2)ccc1Nc1ncnc(Nc2ccccc2S(=O)(=O)C(C)C)n1`, “inactive”.
As to `COCCOC(=O)C1=C(C)NC2=C(C(=O)CC(c3ccccc3OC)C2)C1c1cccc(O)c1` (stereo unspecified), the Potency entry is “inactive”.
On the same count and under the same terms, with `NC(=O)c1cccc2[nH]c(-c3ccc([C@H]4CCCN4)cc3F)nc12` the figure was 14.1 µM (active).
Same read-out and setting: with `CC(=O)O[C@]1(C(C)=O)CC[C@H]2[C@@H]3C=C(Cl)C4=CC(=O)[C@@H]5C[C@@H]5[C@]4(C)[C@H]3CC[C@@]21C` the entry was “inactive”; with `CNC1CCC(N(Cc2cccc(-c3ccncc3)c2)C(=O)c2sc3c(F)ccc(F)c3c2Cl)CC1` (stereo unspecified), “inactive”; with `Cc1ccn(-c2ccc(-c3ncco3)cc2)c(=O)c1-c1ccc2nc(N)ncc2c1`, “inactive”.
On the same count and under the same terms, with `NC(=O)c1ccc2nc(-c3ccc(Oc4ccc(Cl)cc4)cc3)[nH]c2c1` the entry was “inactive”; with `CN(C)Cc1ccc(-c2nc3cccc4c3n2CCNC4=O)cc1`, “inactive”; with `CC(=O)Nc1ccc([C@H](C)C(=O)Nc2ncc(C(C)C)s2)cc1`, “inactive”.
As for `CN1C[C@H]2c3ccccc3Oc3ccc(Cl)cc3[C@@H]2C1`, the Potency entry is “inactive”.
